PNC inhibitor: High Content Assay for Compounds that inhibit the Assembly of the Perinucleolar Compartment | PC3M PTB-GFP, PNC prevalence imaging, 16 h; active compounds read low | activity change (PNC), negative = inhibition, % at 10 µM | 3.1% of 140,000 active;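 active means readout at or below -70, meaning at least 70% loss of cells showing the perinucleolar compartment, a nuclear body marking cancer cells; inconclusive means readout between -30 and a set limit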;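 further: plate controls were DMSO wells for no effect and camptothecin positive control wells for full effect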
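PC3M cells stably expressing PTB-GFP, 750–1000 cells/well, treated 16 h at 37 °C with compound (23 nl of library stock), in duplicate. After paraformaldehyde fixation and Hoechst stain, imaged at 20x; PNC prevalence scored by image analysis.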
NPSR antagonist: qHTS Assay for Antagonists of the Neuropeptide S Receptor: cAMP Signal Transduction; Q6W5P4; CHO-NPSR cells, cAMP TR-FRET, antagonist mode; Potency, µM (doses to about 38.3 µM), inactives show top-dose activity change, negative = inhibition, usual class: inhibitors; 1% of 220,000 active; further: potency means the concentration at half of the fitted maximal effect; nearly all actives have a fitted effect of over 50% in size
Target sequence (Q6W5P4 whole entry, looked up): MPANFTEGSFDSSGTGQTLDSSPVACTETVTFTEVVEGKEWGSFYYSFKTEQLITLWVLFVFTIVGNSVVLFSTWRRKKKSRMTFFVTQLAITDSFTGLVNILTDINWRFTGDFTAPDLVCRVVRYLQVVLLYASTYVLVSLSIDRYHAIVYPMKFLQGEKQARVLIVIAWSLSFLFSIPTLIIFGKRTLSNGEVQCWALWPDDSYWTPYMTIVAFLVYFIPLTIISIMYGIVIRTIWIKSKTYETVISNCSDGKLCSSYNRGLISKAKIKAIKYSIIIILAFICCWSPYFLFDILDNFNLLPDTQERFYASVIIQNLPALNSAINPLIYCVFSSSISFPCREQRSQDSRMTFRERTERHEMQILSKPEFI
Tau fibril ThT: qHTS for Inhibitors of Tau Fibril Formation, Thioflavin T Binding; 2.1% of 270,000 active; recombinant tau K18 P301L, heparin-induced fibrillization, ThT fluorescence; Microtubule-associated protein tau (Homo sapiens), P10636; Potency, µM (titrated, usually from 57.4 µM), without a hit: at the top dose activity, negative = inhibition, actives largely listed as inhibitors; further: potency means the concentration at half of the fitted maximal effect; nearly all actives have a fitted effect of over 55% in size
Target sequence (P10636 561-689 P618L limits assumed): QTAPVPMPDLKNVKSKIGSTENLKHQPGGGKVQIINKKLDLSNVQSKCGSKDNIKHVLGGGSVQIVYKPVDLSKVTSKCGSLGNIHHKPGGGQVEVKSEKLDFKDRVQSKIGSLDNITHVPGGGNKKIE
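Aggregation was driven by heparin (20 uM final) acting on recombinant tau […] bearing P301L in 100 mM sodium acetate pH 7; fibrils were detected with Thioflavin T.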
Tau fluor cs: Counterscreen qHTS for Inhibitors of Tau Fibril Formation, Fluorescence Polarization; 0.93% of 280,000 active; Potency, µM (top dose mostly 57.7 µM), inactives show at the highest dose activity change, negative = decrease; tau K18 P301L Alexa594 fluorescence, heparin fibrillization; AID 1463, 2008; further: potency means the concentration at half of the fitted maximal effect; nearly all actives have a fitted effect of over 55% in size
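Human tau K18 P301L (15 uM unlabeled, 0.24 uM Alexa 594-labeled) in 100 mM sodium acetate pH 7 with 20 uM heparin, 6 hr at 37 C. ThT 30 uM added, 1 hr ambient; Alexa 594 FP and total fluorescence read at 555/632 nm.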
Tau fibril FP: qHTS for Inhibitors of Tau Fibril Formation, Fluorescence Polarization | AID 1468, 2008 | 0.39% of 280,000 active | Potency, µM (highest dose often 57.7 µM), for the others: at the highest dose activity, negative = inhibition, usual class: inhibitors | K18 P301L tau heparin fibrillization, Alexa594 FP, 6 h; further: potency means the concentration at half of the fitted maximal effect; nearly all actives have a fitted effect of over 55% in size
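Human K18 P301L fragment (15 uM unlabeled plus 0.24 uM Alexa 594-labeled) in 100 mM sodium acetate pH 7 with compound, aggregation induced by 20 uM heparin for 6 hr at 37 C. ThT (30 uM) added for 1 hr, then Alexa 594 FP read.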
JMJD2E inh: qHTS Assay for Inhibitors of Human Jumonji Domain Containing 2E (JMJD2E). JMJD2E catalytic domain, FDH-coupled NADH fluorescence (FDH is formaldehyde dehydrogenase). Potency, µM (doses to about 57.1 µM), for the others: top-dose activity change, negative = inhibition, hits mostly inhibitors. 1.6% of 230,000 active; active means well fitted inhibition curve with a large enough effect, not every such curve was filed as active; inconclusive means small, poorly fitted or top-dose-only effect, or another doubt; inactive means no such curve, though single readings can be large or run the other way;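 further: potency means the concentration at half of the fitted maximal effect; 0% = wells with enzyme and -100% = buffer wells without enzyme; nearly all actives have a fitted effect of over 50% in size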
* marks the source's active call; other numbers are inactive results; ? = inconclusive; / = no result shown; [ ] = dose if it differs, or a comment. This is a sample that favours compounds with a hit; in the whole collection about 5.1% have one here. Unless noted, the call rests on the fitted dose curve; in most records, active means well fitted curve in the direction sought with a large enough effect; inconclusive means small, poorly fitted or top-dose-only effect, or another doubt; inactive means no such curve, though single readings can be large; an effect the other way counts as inactive or inconclusive. Unless noted, on the % scale 0 is the no-effect control and ±100 the full control effect.

SMILES	PNC inhibitor	NPSR antagonist	Tau fibril ThT	Tau fluor cs	Tau fibril FP	JMJD2E inh
Fc1ccccc1-c1nc(N2CCN(c3cccc(Cl)c3)CC2)c2ccccc2n1	/	/	-6.6%	-16.8%	?	/
Clc1ccc(-c2csc(-c3cccnc3)n2)s1	/	-10.9%	/	-26.3%	2.2%	?
NC(=O)c1c(NC(=O)c2cc(-c3ccc(F)cc3)on2)sc2c1CCCC2	/	/	31.6µM*	-21.6%	?	/
CCOCCOC(=O)c1ccc(NC(=O)/C=C/c2ccc(OC)c(OC)c2)cc1	/	/	13.3%	-21.5%	?	/
Cc1ccc(NC2=C(N3CCOCC3)C(=O)c3ccccc3C2=O)cc1	-28.6	4.0%[46.1 µM]	?	?	?	?
COc1ccc(NC(=O)c2c(NCc3sccc3C)sc3c2CCCCC3)c(OC)c1	/	/	28.2µM*	?	?	/
CN(C)C(=O)c1ccc(-c2nc(Nc3ccncc3)c3ccccc3n2)cc1	/	/	-3.4%	-18.2%	-7.5%	?
COc1ccc(OC)c(NC(=O)C23CCC(C)(C(=O)C2)C3(C)C)c1 (stereo not given)	-85.5*	2.1%[46.1 µM]	-9.3%	-9.7%	-2.1%	-2.3%
CC(C)C(C(=O)O)N1C(=O)/C(=C/c2cccn2C)SC1=S (stereo not given)	-8.7	-16.2%	?	7.4%	1.0%	-7.2%
Cc1cc(C2=NNC(=NC3CC3)SC2)c(C)n1Cc1ccco1	-26.7	27.4%	?	-21.9%	?	-24.0%
C/C(=C\C(=O)c1ccc(F)cc1)Nc1ccc(N2CCOCC2)cc1	-12.3	-16.3%[46.1 µM]	3.55µM*	-20.1%	9.8%	?
Clc1ccc(OCCCNCc2ccccc2)c(Br)c1	-89.3*	?	-10.5%	-13.4%	10.9%	-13.0%
CCn1nc(C)c(NS(=O)(=O)c2ccc(C)cc2)c1C	-100.0*	-4.7%[46.1 µM]	-4.5%	2.1%	-1.1%	4.3%
Cc1cc(C)c(S(=O)(=O)Nc2ccc(O)cc2)cc1C	13.4	-12.8%[46.1 µM]	-8.6%	-15.6%	3.9%	1.8%
COc1cc(/C=C/c2cc(OC(C)=O)c3ccccc3n2)c(OC(C)=O)c([N+](=O)[O-])c1	-5.0	-26.8%[46.1 µM]	3.16µM*	12.6µM*[quencher]	?	-28.7%
COc1ccc(C(=O)N/N=C/C(C)c2ccccc2)cc1OC (stereo not given)	-25.8	-12.9%[46.1 µM]	-6.6%	-5.2%	5.7%	12.5%
CN(C)c1ccc(Nc2nc(N)c([N+](=O)[O-])c(N3CCOCC3)n2)cc1	?	-23.5%	15.8µM*	?	6.6%	3.0%
CCc1cc2c(=O)c(-c3cnn(-c4ccccc4)c3)c(C)oc2cc1OCC(=O)Nc1cccc(C)c1	46.8	?	-9.6%	-2.3%	1.7%	4.0%
CCOC(=O)C1=C(C)NC(C)=C(C(=O)OCC)C1C(=O)OCC(=O)N1CCc2ccccc21	-99.2*	-16.4%[46.1 µM]	-5.6%	-19.0%	0.9%	?
CC(=O)Nc1ccc(-c2csc(NNC(=O)c3ccc(C)cc3)n2)cc1	/	-2.4%	11.2µM*	?	?	-25.9%
COc1ccc(C2C3C=CCC(c4cccc(-c5ccc(C)cc5)c4)C3C(=O)N2Cc2ccccc2)cc1Cl (stereo not given)	/	10µM*	1.7%	4.3%	-9.9%	-0.1%
COc1ccc(NC(=S)N(CCc2c(C)[nH]c3ccccc23)Cc2ccco2)cc1	29.6	-21.5%	?	14.1µM*[quencher]	12.4%	-3.0%
CC1=C(C(=O)Nc2cccnc2)C(c2ccc(F)cc2)n2nc(SCc3ccccc3)nc2N1 (stereo not given)	/	/	-6.5%	-7.1%	-0.2%	/

Screens: PubChem, National Center for Advancing Translational Sciences (NCATS)
